# Measurements taken from PubChem BioAssay.
# Activity calls are given as the source filed them.
# How the values were obtained:
# [1] = optical density shifts of acrAB sulA E. coli – strain DRC41, OD650, 48 h, E. coli filamentation inducer project, primary screen (AID 1152); conditions: higher = more signal, called active from +8 up or from −8 down;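 note: E. coli MC1000 strain DRC41 lacking acrAB efflux pump and sulA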
# [2] = probe aLefty1 binding on compound microarray – biochemical, small-molecule microarray, 635/667 nm fluorescence, primary screen (AID 1153); conditions: higher = more signal;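 note: score merges spot fluorescence with signal-to-noise ratio from the scanned slide images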
# [3] = plasmodial surface anion channel blockers, osmotic lysis – cell-based, P. falciparum Indochina, OD700, 1 h, primary screen (AID 1154); conditions: P. falciparum Indochina infected RBC osmotic lysis, higher = more signal, called active from +8 up or from −8 down
# [4] = plasmodial surface anion channel blockers, osmotic lysis – cell-based, P. falciparum Indochina, OD700, 2 h, primary screen (AID 1155);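 note: lysis reports solute entry through the parasite surface anion channel PSAC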; conditions: P. falciparum Indochina infected erythrocytes, higher = more signal, called active from +8 up or from −8 down
# [5] = changes in parasitized red cell lysis, either direction – P. falciparum Indochina, OD700, 3 h, PSAC antagonist project, primary screen (AID 1156); conditions: P. falciparum-infected erythrocytes, osmotic lysis, higher = more signal, called active from +8 up or from −8 down
# [6] = plasmodial surface anion channel blockers, osmotic lysis – cell-based, P. falciparum Indochina, OD700, 18 h, primary screen (AID 1157); conditions: P. falciparum Indochina infected erythrocytes, osmotic lysis OD700, 18 h; higher = more signal, called active from +8 up or from −8 down
# [7] = S6 kinase pathway phospho-S6 level changes – cell-based, A549, cytoblot, luminescence, serum-stimulated, primary screen (AID 1158); conditions: 5 h, higher = more signal;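 note: serum-stimulated A549 lung adenocarcinoma cells; signal is phosphorylated S6 detected by cytoblot immunostaining with HRP secondary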
# [8] = target: NADPH oxidase 2 (Homo sapiens) (UniProt P04839); assay: compounds shifting NOX2 Amplex Red fluorescence – cell-based, HEK293-NOX2, PMA-stimulated, NOX inhibitor project, primary screen (AID 1159); conditions: 45 min, higher = more signal, called active from +8 up or from −8 down; note: test concentration not given here
# Chain of NADPH oxidase 2 (Homo sapiens) (P04839 whole entry, looked up): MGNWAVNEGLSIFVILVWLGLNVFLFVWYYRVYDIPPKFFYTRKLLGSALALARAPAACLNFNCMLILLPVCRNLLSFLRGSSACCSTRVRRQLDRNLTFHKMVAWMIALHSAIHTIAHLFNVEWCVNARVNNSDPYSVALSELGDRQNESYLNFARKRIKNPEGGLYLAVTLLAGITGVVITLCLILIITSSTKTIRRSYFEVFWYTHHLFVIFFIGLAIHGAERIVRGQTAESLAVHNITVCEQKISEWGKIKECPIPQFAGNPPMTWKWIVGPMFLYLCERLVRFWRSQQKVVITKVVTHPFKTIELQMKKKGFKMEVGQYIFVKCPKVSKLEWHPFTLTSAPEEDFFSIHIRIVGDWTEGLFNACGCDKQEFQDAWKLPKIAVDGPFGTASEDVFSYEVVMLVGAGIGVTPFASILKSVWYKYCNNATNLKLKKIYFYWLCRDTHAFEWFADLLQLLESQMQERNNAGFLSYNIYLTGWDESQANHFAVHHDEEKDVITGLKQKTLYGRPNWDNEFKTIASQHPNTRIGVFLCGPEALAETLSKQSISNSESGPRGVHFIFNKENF
# [9] = target: NADPH oxidase 4 (Homo sapiens) (UniProt Q9NPH5); assay: compounds shifting NOX4 Amplex Red fluorescence – cell-based, HEK293-NOX4, tetracycline-induced, NOX inhibitor project, primary screen (AID 1160); conditions: HEK293-NOX4, Amplex Red H2O2 fluorescence, 45 min; higher = more signal, called active from +8 up or from −8 down
# Chain of NADPH oxidase 4 (Homo sapiens) (Q9NPH5 whole entry, looked up): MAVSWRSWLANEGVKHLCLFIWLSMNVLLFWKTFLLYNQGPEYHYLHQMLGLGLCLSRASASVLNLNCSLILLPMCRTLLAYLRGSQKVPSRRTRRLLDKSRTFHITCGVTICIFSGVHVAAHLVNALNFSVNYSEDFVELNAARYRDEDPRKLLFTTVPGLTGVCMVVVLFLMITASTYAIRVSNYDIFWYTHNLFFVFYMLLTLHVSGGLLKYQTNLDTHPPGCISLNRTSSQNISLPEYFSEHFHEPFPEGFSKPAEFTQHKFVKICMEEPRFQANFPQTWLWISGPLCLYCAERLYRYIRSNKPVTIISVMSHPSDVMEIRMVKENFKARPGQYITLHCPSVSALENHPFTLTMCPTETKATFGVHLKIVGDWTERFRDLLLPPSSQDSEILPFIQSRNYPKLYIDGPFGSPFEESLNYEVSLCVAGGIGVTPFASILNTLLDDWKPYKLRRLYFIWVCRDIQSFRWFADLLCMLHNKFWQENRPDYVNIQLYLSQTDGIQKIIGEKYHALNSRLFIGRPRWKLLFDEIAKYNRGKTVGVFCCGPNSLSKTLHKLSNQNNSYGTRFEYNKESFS
# [10] = target: NADPH oxidase 5 (Homo sapiens) (UniProt Q96PH1); assay: compounds shifting NOX5 Amplex Red fluorescence – cell-based, HEK293-NOX5, NOX inhibitor project, primary screen (AID 1161); conditions: HEK293-NOX5, ionomycin, 45 min, higher = more signal
# Chain of NADPH oxidase 5 (Homo sapiens) (Q96PH1 whole entry, looked up): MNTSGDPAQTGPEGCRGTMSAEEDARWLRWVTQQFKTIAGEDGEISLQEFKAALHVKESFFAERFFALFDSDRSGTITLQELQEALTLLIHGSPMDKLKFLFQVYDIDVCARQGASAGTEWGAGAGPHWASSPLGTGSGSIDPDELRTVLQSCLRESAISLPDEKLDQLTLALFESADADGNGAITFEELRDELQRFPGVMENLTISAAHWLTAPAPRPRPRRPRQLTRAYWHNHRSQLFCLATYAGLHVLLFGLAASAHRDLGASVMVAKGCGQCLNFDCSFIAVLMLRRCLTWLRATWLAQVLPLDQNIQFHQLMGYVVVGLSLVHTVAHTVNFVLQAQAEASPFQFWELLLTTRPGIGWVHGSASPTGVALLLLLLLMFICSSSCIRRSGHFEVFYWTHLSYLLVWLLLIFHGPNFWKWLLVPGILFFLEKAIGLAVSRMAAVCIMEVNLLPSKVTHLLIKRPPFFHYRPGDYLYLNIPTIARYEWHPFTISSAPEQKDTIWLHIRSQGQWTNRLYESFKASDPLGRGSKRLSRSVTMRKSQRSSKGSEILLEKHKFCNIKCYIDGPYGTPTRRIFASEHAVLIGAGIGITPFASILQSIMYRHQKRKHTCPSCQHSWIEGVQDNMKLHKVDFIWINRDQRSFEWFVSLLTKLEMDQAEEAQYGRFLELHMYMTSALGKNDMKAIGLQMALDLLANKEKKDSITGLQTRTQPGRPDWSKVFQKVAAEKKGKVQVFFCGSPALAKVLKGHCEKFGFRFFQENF
SMILES,z-score [1],composite z-score [2],z-score [3],z-score [4],z-score [5],z-score [6],z-score [7],z-score [8],z-score [9],z-score [10]
C=C(C(=O)CC[C@H](OC(=O)c1cccnc1)c1ccc(OCCO)cc1)C(C)C,-0.903 (inactive),0.282,23.1 (active),5.33 (inactive),1.01 (inactive),1.24 (inactive),0.136,-0.427 (inactive),0.525 (inactive),-1.85
O=C1OCCC=C[C@H]2OC34C=CCN(Cn5nnc6ccccc65)C(=O)[C@H]3N(CCCCCO)C(=O)[C@@H]4C12 (stereo not given in full),0.592 (inactive),0.119,2.34 (inactive),0.573 (inactive),2.35 (inactive),0.281 (inactive),0.0848,1.4 (inactive),0.279 (inactive),1.51
[N-]=[N+]=Nc1ccccc1[C@H]1OC(c2ccc(OCCCO)cc2)=N[C@@]1(Cc1ccccc1)C(=O)NCc1ccccc1,1.74 (inactive),0.512,33.5 (active),26.9 (active),1.22 (inactive),2.33 (inactive),2.03,-2.35 (inactive),-0.275 (inactive),-1.3
COCCCNC(=O)[C@@H]1c2ccccc2C(=O)N(c2ccc(C)cn2)[C@H]1c1ccc(CO)cc1,-0.889 (inactive),-0.0984,1.21 (inactive),-0.205 (inactive),1.74 (inactive),0.205 (inactive),-0.112,0.837 (inactive),-0.797 (inactive),-0.00783
CC(C)(C)OC(=O)CC[C@]1(C(=O)N2CCCCC2)N=C(c2ccc(OCCCO)cc2)O[C@H]1c1ccccc1CN=[N+]=[N-],2.54 (inactive),1.66,21.9 (active),4.95 (inactive),0.768 (inactive),0.158 (inactive),1.89,-0.683 (inactive),1.56 (inactive),0.95
COCCOC(=O)N1C(=O)[C@@]2(c3cc(C#CC4(O)CCCCCC4)ccc31)[C@H](C(=O)N1CCN(c3ncccn3)CC1)[C@H]1C(=O)O[C@H](c3ccccc3)[C@H](c3ccccc3)N1[C@@H]2c1ccc(O)cc1,0.923 (inactive),0.63,0.71 (inactive),0.566 (inactive),0.991 (inactive),0.613 (inactive),0.274,1.43 (inactive),-1.31 (inactive),1.49
C=CCC(OC(C)=O)[C@@H]1[C@@H](N(Cc2cc3ccccc3o2)C(=O)Cc2ccc(OC)cc2)c2cc(OCCCO)ccc2N1C(=O)c1ccc(-c2ccccc2)cc1 (stereo not given in full),1.26 (inactive),0.143,2.1 (inactive),0.0881 (inactive),0.821 (inactive),0.432 (inactive),0.78,0.125 (inactive),-0.964 (inactive),1.56
CN(C)CCCCCCNC(=O)[C@@H]1C[C@@H]2C(=O)NCC(=O)N2[C@@H]1c1ccc(O)cc1,-0.407 (inactive),0.298,0.755 (inactive),-0.296 (inactive),0.794 (inactive),-0.114 (inactive),-0.341,-0.289 (inactive),0.12 (inactive),0.524
O=C1c2ccccc2C(=O)C2CC([C@H]3Oc4ccccc4S(=O)(=O)N4CCC[C@@H]34)=CCC12 (stereo not given in full),1.03 (inactive),-0.196,8 (inactive),1.12 (inactive),-0.0247 (inactive),0.696 (inactive),0.127,0.5 (inactive),-3.1 (inactive),-0.779
COc1ccc([Si](C)(C)[C@@H]2[C@@H](CCO)O[C@]3(C(=O)N(Cc4ccc(N5C(=O)c6ccccc6Oc6ccccc65)cc4)c4ccccc43)[C@H]2C)cc1,-0.572 (inactive),0.0496,3.28 (inactive),1.99 (inactive),-1.14 (inactive),1.26 (inactive),0.0148,0.0702 (inactive),1.63 (inactive),2.29
O=C1c2ccccc2[C@](Cc2ccccc2I)(C(=O)NC2CC2)[C@H](c2ccc(CO)cc2)N1Cc1ccccc1Cl,-1.03 (inactive),0.44,8.39 (active),0.825 (inactive),2.82 (inactive),0.966 (inactive),-0.283,0.717 (inactive),0.466 (inactive),0.739
CC(C)C[C@@H]1NC(=O)[C@@H]2C[C@H](C(=O)NCCCC[N+](C)(C)C)[C@H](c3cccc(OCCO)c3)N2C1=O,-0.44 (inactive),0.115,3.73 (inactive),1.16 (inactive),-0.369 (inactive),0.645 (inactive),-0.102,-1.2 (inactive),-0.152 (inactive),-0.372
C=C[C@H](C)[C@H](OC(=O)Nc1ccc(SC)cc1)c1ccc(O)c2ccccc12,-1.61 (inactive),-1.01,28.9 (active),10.2 (active),2.13 (inactive),0.867 (inactive),0.451,-5.46 (inactive),-0.825 (inactive),1.76
Cc1ccc(S[C@]2(C(=O)NCC(C)C)CC(=O)N(C3CCCCC3)[C@@H]2c2ccc(CO)cc2I)cc1,0.256 (inactive),0.568,4.6 (inactive),0.61 (inactive),0.796 (inactive),0.597 (inactive),0.212,1.54 (inactive),-1.02 (inactive),-2.07
COC(=O)C(CC#Cc1ccc2c(c1)[C@]1(C(=O)N2)[C@H](c2ccc(O)cc2)N2[C@H](c3ccccc3)[C@H](c3ccccc3)OC(=O)[C@H]2[C@@H]1C(N)=O)C(=O)OC,2.05 (inactive),-0.216,1.09 (inactive),1.58 (inactive),0.6 (inactive),1.3 (inactive),1.39,0.222 (inactive),0.356 (inactive),-0.453
CC(C)(C)OC(=O)CC[C@@]1(C(=O)N2CCCCC2)N=C(c2ccc(OCCCO)cc2)O[C@@H]1c1ccccc1CN=[N+]=[N-],0.502 (inactive),0.549,29.6 (active),25 (active),1.03 (inactive),4.6 (inactive),-0.243,-0.601 (inactive),1.13 (inactive),1.22
COC(=O)C(CC#Cc1ccc2c(c1)[C@]1(C(=O)N2)[C@H](C(=O)N2CCc3cc(OC)c(OC)cc3C2)[C@H]2C(=O)O[C@H](c3ccccc3)[C@H](c3ccccc3)N2[C@@H]1c1ccc(O)cc1)C(=O)OC,1.58 (inactive),-0.321,6.21 (inactive),1.93 (inactive),1.93 (inactive),0.958 (inactive),0.125,-0.0647 (inactive),-1.83 (inactive),0.121
CC(C)NC(=O)[C@@]1(Cc2ccccc2I)c2ccccc2C(=O)N(Cc2ccccc2C(F)(F)F)[C@H]1c1ccc(CO)cc1,0.267 (inactive),0.243,5.93 (inactive),1.82 (inactive),0.602 (inactive),1.19 (inactive),-0.171,1.12 (inactive),-0.213 (inactive),2.3
O=C1c2ccccc2[C@](Cc2ccccc2I)(C(=O)NCC(F)(F)F)[C@H](c2ccc(CO)cc2)N1Cc1ccccc1,0.131 (inactive),-0.229,2.39 (inactive),0.111 (inactive),0.369 (inactive),0.278 (inactive),-0.261,0.738 (inactive),-0.16 (inactive),1.14
C[N+](C)(C)CCCC[C@@H]1NC(=O)[C@H]2C[C@@H](C(=O)NCCCCCCN)[C@@H](c3cccc(OCCO)c3)N2C1=O,-0.0261 (inactive),1.29,1.19 (inactive),0.156 (inactive),3.3 (inactive),0.0792 (inactive),-0.161,1.12 (inactive),0.64 (inactive),1.58
CCCC=C(CCC)[C@@H](NS(=O)(=O)c1cccc2cccnc12)c1ccc(C(=O)OC)cc1,-1.2 (inactive),0.968,-0.643 (inactive),-0.299 (inactive),-0.722 (inactive),-1.19 (inactive),0.393,0.0603 (inactive),0.212 (inactive),2
COc1ccc([Si](C)(C)[C@@H]2[C@@H](CCO)O[C@]3(C(=O)N(Cc4ccccc4)c4ccc(N5C(=O)COc6ccccc65)cc43)[C@H]2C)cc1,2.1 (inactive),-0.435,3.28 (inactive),2.11 (inactive),0.364 (inactive),1.78 (inactive),0.631,0.883 (inactive),1.33 (inactive),1.42
COCCCNC(=O)[C@]1(Cc2ccccc2)N=C(c2ccc(OCCCO)cc2)O[C@@H]1c1ccccc1N=[N+]=[N-],1.1 (inactive),0.334,31.9 (active),27.3 (active),2.49 (inactive),2.24 (inactive),1.44,-5.51 (inactive),-2.84 (inactive),-2.21
O=C1N(CCS(=O)(=O)c2ccccc2)c2ccccc2[C@H]2OC(c3ccc(OCCCO)cc3)=N[C@@]12CCS(=O)(=O)c1ccccc1,0.401 (inactive),0.582,28.2 (active),26.3 (active),3.35 (inactive),4.36 (inactive),-0.357,1.76 (inactive),0.492 (inactive),1.46
C[N+](C)(C)CCCC[C@@H]1NC(=O)[C@@H]2C[C@H](C(=O)NCCCCCNC(=O)CS)[C@H](c3cccc(OCCO)c3)N2C1=O,0.724 (inactive),-0.0061,3.64 (inactive),0.813 (inactive),-1.78 (inactive),0.718 (inactive),0.596,1.54 (inactive),0.433 (inactive),0.711
COC(=O)[C@@]1(Cc2ccccc2N=[N+]=[N-])N=C(c2ccc(OCCCO)cc2)O[C@H]1c1ccccc1,-0.734 (inactive),0.406,22.9 (active),8.4 (active),0.0321 (inactive),2.28 (inactive),0.0781,-2.34 (inactive),0.355 (inactive),-1.76
